Compound activity (PubChem BioAssay)
Lassa entry inh – qHTS for Inhibitors of binding or entry into cells for Lassa Virus | Lassa virus pseudotype entry inhibition, cell reporter | Potency, µM (doses to about 37.9 µM), usual class: inhibitors | actives 1.2% (n = 300,000); calls by dose curve; tested in HEK293 cells; note: nearly all actives have a fitted effect of over 50% in size
VACV mCherry inh – qHTS for Stage-Specific Inhibitors of Vaccinia Orthopoxvirus: mCherry Reporter Primary qHTS; AID 720579, 2013; Vaccinia virus mCherry reporter infection, fluorescence; actives 0.63% (n = 310,000); Potency, µM (titrated, usually from 36.5 µM), most hits filed as inhibitors; calls by dose curve; tested in A549 cells; note: nearly all actives have a fitted effect of over 35% in size
MARV entry inh – qHTS for inhibitors of binding or entry into cells for Marburg Virus. Potency, µM (series often up to 37.8 µM), hits mostly inhibitors. AID 540276, 2011. actives 1.8% (n = 300,000). Marburg virus pseudotyped entry inhibition, cell reporter; calls by dose curve; tested in HEK293 cells
HCMV inh – qHTS Assay for inhibitors of the human cytomegalovirus (HCMV). actives 4.5% (n = 410,000). HFF cells, HCMV-luciferase reporter, 72 h; hits give low values. activity change, negative = inhibition, % at 57.5 µM; in the data active = activity change below about -60%; inconclusive = no clear call, values can overlap the other calls; inactive = above about -39%
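Screen run at 2 compound doses on HFFs infected with reporter HCMV, MOI 1 PFU/cell. Luciferase activity from cell lysates at 72 h post infection gave inhibition relative to buffer-only and Salinomycin wells.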
FMDV inh – High Throughput Screening for Foot and Mouth Disease Virus Antivirals | FMDV antiviral cell-based qHTS | Potency, µM (doses to about 57.9 µM), actives largely listed as inhibitors | actives 1.2% (n = 410,000); calls by dose curve; tested in HEK293T cells; note: read-out not given here; nearly all actives have a fitted effect of over 45% in size
Vaccinia Venus – qHTS for Stage-Specific Inhibitors of Vaccinia Orthopoxvirus: Venus Reporter Primary qHTS | Vaccinia virus Venus reporter expression, fluorescence | Potency, µM (doses to about 36.5 µM), most hits filed as inhibitors | actives 0.46% (n = 330,000) | AID 720580, 2013; calls by dose curve; tested in A549 cells; note: nearly all actives have a fitted effect of over 30% in size
Numbers stand for hits; i = inactive; ? = inconclusive; nt = not tested or not shown; [ ] = remark or other dose. Rows were chosen to be rich in hits. Some 6.5% of all compounds tested hit in one or more screens of this group.

SMILES	Lassa entry inh	VACV mCherry inh	MARV entry inh	HCMV inh	FMDV inh	Vaccinia Venus
Cc1ccc(CSc2nc3cccnc3n2Cc2ccc(C(=O)NC3CCCCC3)cc2)cc1	i	?	nt	i	i	11µM
COc1cccc(C(=O)Nc2ccc(C(=O)OCc3cc(=O)n4cc(C)sc4n3)cc2)c1	i	i	nt	?	i	i
CC(C)c1ccc(C(=O)Nc2cc(-c3ccccc3F)nn2-c2ccccc2)cc1	i	i	nt	i	i	i
CCNC(=O)c1cccc(NC(=O)c2cc(C3CC3)nc3c2cnn3C(C)C)c1	?	i	?	i	i	i
Cn1cc(C(=O)CCl)c2ccccc21	?	nt	16µM	-98	22µM	nt
O=C(C#Cc1ccccc1)c1cccc([N+](=O)[O-])c1	?	i	13µM	i	25µM	i
O=c1cc(-c2ccccc2[N+](=O)[O-])oc2ccccc12	?	i	?	-66	i	?
Cc1ccccc1/C=N/NC(=O)c1sccc1C	i	i	i	i	i	i
Nc1nc(C2CC2)c(Sc2sc(N)nc2C2CC2)s1	2.51µM	nt	?	-72.4	25.1µM	?
CC1CCCN(c2cccc3c2S(=O)(=O)N([C@H](C)c2ccccc2)C[C@@H](COCc2ccccc2)O3)C1 (some centres undefined)	nt	nt	nt	-82.0	nt	nt
Cc1cccc(NC(=S)N2CCN(c3ccccn3)CC2)c1	nt	nt	nt	i	i	nt
O=C(Nc1ccc(C(=O)OC[C@@H]2CCCN3CCCC[C@H]23)cc1)c1cccc(Br)c1	i	i	9.2µM	i	i	?
COCCNC(=S)N/N=C(\C)c1ccc(OC)cc1	?	i	i	i	i	i
CC1CCN(C(=O)CSc2n[nH]c(-c3ccc(F)cc3)n2)CC1	?	i	nt	i	i	i
Cc1cccc(N2CCN(C(=S)c3ccccc3)CC2)c1	i	i	?	i	i	i
COc1cccc(/C=N/NC(=O)c2cc3cc([N+](=O)[O-])ccc3s2)c1O	?	5.01µM	1.78µM	-104.0	i	?
CCOC(=O)c1c(C)n(C)c2ccc(OCC(O)Cn3c(C)nc4ccccc43)cc12 (centres undefined)	?	nt	?	-60	18µM	nt
COc1ccc(CCN2C(=O)/C(=C\c3ccco3)SC2=S)cc1OC	i	i	i	-95.6	?	i
CCCCC(=O)Nc1nc(-c2ccc(S(=O)(=O)N3CCOCC3)cc2)cs1	?	i	i	-90.0	?	i
Cc1cc(C(C)(C)C)cc(C)c1CC1=NCCN1	?	i	7.94µM	i	i	i
CC(C)(C)c1ccc(OCC(=O)N2CCN(c3ccccn3)CC2)cc1	nt	nt	nt	-94.3	i	nt
COc1ccc(-c2ncnc(C(F)(F)F)c2-c2csc(C)n2)c(O)c1	nt	nt	nt	?	i	nt
CCOC(=O)c1c(-c2ccccc2)oc2cc(CN(C)C)c(O)c(CN(C)C)c12	?	nt	?	-106	i	nt
CC(=O)N1CCN(c2ccc(NCc3ccccc3)cc2)CC1	i	nt	i	i	i	nt
COc1cccc([C@H]2Oc3ccc(OC)cc3C(=NOC[C@@H](O)COCc3ccco3)[C@H]2O)c1	nt	nt	i	nt	nt	nt
SMILES	Lassa entry inh	VACV mCherry inh	MARV entry inh	HCMV inh	FMDV inh	Vaccinia Venus
COc1cc(NC(=O)c2ccccc2)c(OC)cc1NC(=O)CN1CCN(c2ccccn2)CC1	?	nt	?	i	?	i
O=C(COc1cccc(NC(=O)c2cccc([N+](=O)[O-])c2)c1)c1ccc(Br)cc1	22µM	nt	?	-73	20µM	?
CN(C)S(=O)(=O)Nc1ccc(-c2cn3ccsc3n2)cc1	i	?	nt	i	i	i
Cc1cc(Br)ccc1NC(=S)NCCc1ccccc1	?	i	i	-66	i	i
N#Cc1cc2c(nc1S(=O)(=O)Cc1ccccc1)CCCC2	i	i	i	-63	i	i
COc1ccc(CCNC(=O)c2ccc(CS(=O)(=O)c3ccc(C)cc3)o2)cc1OC	?	i	?	i	31.6µM	i
Cn1nc(-c2ccc(OCC(=O)Nc3cccnc3)cc2)c2ccccc2c1=O	i	nt	i	i	35µM	nt
O=C(CCCCn1cnc2c(=S)nc[nH]c21)Nc1ccc(C(=O)O)c(O)c1	i	i	i	-73	i	i
COC(=O)N[C@@H](c1cccc(C)c1)C(C(C)=O)C(=O)OC (some centres undefined)	nt	nt	i	nt	nt	nt
O=C(N/N=C/c1sc(=O)n(-c2ccccc2)c1Cl)c1ccncc1	i	i	?	-86	i	i
Cc1ccnc(NS(=O)(=O)c2ccc(NC(=O)c3cc(=O)c4ccc(C)c(C)c4o3)cc2)n1	i	i	i	i	i	i
O=S(=O)(c1ccccc1)N1N=C(c2ccc(Cl)cc2)CC1c1ccco1 (centres undefined)	?	i	10µM	i	i	i
CN(C)c1ccc(/C=C/c2cccc[n+]2[O-])cc1	?	i	i	i	i	i
Cc1ccc(NC(=O)c2cc(S(=O)(=O)NCCC3=CCCCC3)ccc2F)cc1	?	i	?	-83.6	i	?
O=C1CCC[C@@H]2CC(Nc3ccccc3)C[C@@H]3CCN1[C@H]23 (some centres undefined)	nt	i	nt	nt	nt	i
COc1ccc(NC(=S)N(CCCN2CCOCC2)Cc2cn(C)c3ccccc23)cc1	?	i	?	-97.9	i	i
C[C@@H]1C=CCCO[C@]12C(=O)N(Cc1ccc(Br)cc1)c1ccccc12	nt	nt	i	nt	nt	nt
COc1ccc(S(=O)(=O)N2Cc3ccccc3CC2C(=O)Nc2cc(Cl)ccc2Cl)cc1 (centres undefined)	i	i	?	i	i	i
C(=C\c1sc(Nc2ccccc2)n[n+]1-c1ccccc1)/c1ccccc1	nt	?	nt	i	6.3µM	8.9µM
O=C(N/N=C\c1cccc(F)c1)c1ccc(-c2ccccc2)cc1	i	i	i	i	i	i
NC(=S)NN=C1c2ccccc2-c2ccccc21	nt	nt	nt	-87	?	nt
O=C1CC2(CCCCC2)Oc2ccccc21	nt	i	nt	i	i	i
COC(=O)C(Cc1ccccc1)N1CCS(=O)(=O)CC1 (centres undefined)	i	i	i	-69	i	i
CC1(C)Oc2ccc3ccc(=O)oc3c2-c2cn[nH]c21	?	nt	i	-80.9	i	?
Cc1ccc(C(C)NC(=S)NCc2ccc(F)cc2)c(C)c1 (centres undefined)	i	i	?	i	i	i
CCCCOc1ccc(CN(CCO)CCO)cc1[N+](=O)[O-]	i	nt	i	i	i	nt
CCCCn1c(SCC(=O)Nc2cccc(OC)c2)nc2ccsc2c1=O	i	i	nt	i	i	i
CCN(CC)CCCCCCCCOC(=O)c1cc(OC)c(OC)c(OC)c1	?	?	23µM	i	i	?
